Inconclusive results are not listed. Activity calls are given as the source filed them.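 The calls were made as follows, unless noted: active = differentiation response of at least 50%, scaled between solvent and reference control, from cells with both markers; inactive = the rest.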

A short description of experiment [1]: rapamycin-like changes in RPL19A-GFP expression – cell-based, S. cerevisiae, multiplex flow cytometry, primary screen (AID 1862; in the data active = percent of DMSO control GFP below about 86%;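 also: lower values mimic rapamycin by blocking the RPL19A rise seen in DMSO cells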). Particulars: S. cerevisiae RPL19A-GFP strain, flow cytometry fluorescence, 3 h; at 10 µM; stronger effect = lower value.
Experiment [2] can be described thus: TOR pathway GLN3 branch reporter MEP2-GFP changes – S. cerevisiae, multiplex flow cytometry, primary screen (AID 1867;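 active = GFP response, as percent of the DMSO control, above the screen-wide mean plus 3 SD, about 139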;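 also: median GFP channel fluorescence of barcode-gated MEP2-GFP cells measured by flow cytometry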). Particulars: S. cerevisiae MEP2-GFP strain, 3 h, at 10 µM, stronger effect = higher value, 100% means same as DMSO wells. (A flow cytometer gives signals particle by particle.)
Experiment [3] can be described thus: TOR pathway RTG branch CIT2 reporter changes – S. cerevisiae, GFP fusion, multiplex flow cytometry, primary screen (AID 1870;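 active = percent response above a set limit, the screen-wide mean plus 3 SD, cut at about 130% in these data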;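 also: barcoded CIT2-GFP strain pooled with four other GFP strains with rapamycin as positive control; median GFP fluorescence per well over plate mean of DMSO wells so 100% = DMSO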). Particulars: S. cerevisiae CIT2-GFP expression, 3 h, at 10 µM, stronger effect = higher value.
The nature of experiment [4]: TOR pathway LAP4-GFP level changes – S. cerevisiae, multiplex flow cytometry, primary screen (AID 1873;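 active = GFP signal, as percent of the solvent control, above the screen mean plus 3 SD, about 149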). As to conditions: S. cerevisiae LAP4-GFP expression, 3 h, at 10 µM, stronger effect = higher value.
Experiment [5] can be described thus: yeast AGP1-GFP level changes, GLN3 branch – cell-based, multiplex flow cytometry, S. cerevisiae, primary screen (AID 1887;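 active = GFP signal above the screen-wide mean plus 3 SD, that is over about 124.5% of the solvent control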;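 also: AGP1-GFP fusion strain of S. cerevisiae within a five-strain barcoded multiplex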). Particulars: 3 h, at 10 µM, stronger effect = higher value.
Experiment [6] in a line: reduced mouse 2C T cell binding to pMHC/ICAM-1 vesicles – MLPCN validation set, flow cytometry, LFA-1/ICAM-1 modulator project, pilot screen (AID 2523;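 active = response below a set limit, under 55% cells CD8-positive and vesicle-bound, and CD8 cells' 90th-percentile brightness under 279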;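 as to vesicle binding response: mean PE anti-B7-1 fluorescence of CD8+ cells relative to row control; 100% = QL9-loaded vesicles with DMSO vehicle in the same plate row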). As to conditions: 2C mouse CD8+ T cells, at 7 µM, stronger effect = lower value; double positive events: measured here: CD8+/vesicle+ event percentage.
Experiment [7] addresses Integrin beta-1 (Homo sapiens) + Integrin alpha-4 (Homo sapiens) (UniProt P13612+P05556). Description: alpha4beta1 integrin LIBS antibody binding reduction – U937 cells, HUTS-21 mAb, flow cytometry, validation set, VLA-4 allosteric modulator project, pilot screen (AID 2674;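 active = inhibition above 50%, about 3 SD of the validation set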;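 also: antibody binding induced by the VLA-4 ligand LDV present at three times its Kd; 0% = LDV ligand with antibody and no compound and 100% = antibody without LDV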). As to conditions: HUTS-21 LIBS mAb binding, at 6.7 µM, stronger effect = higher value, binding induced by LDV ligand.

Experiment [8] in a line: calorie-restriction mimetic ROS inhibitors, yeast – validation compound set, pilot screen (AID 2706;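 active = superoxide response below 65% of plate, a cut near 3 SD across the whole screen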;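 also: yeast exposed to compound for one week at 30 degrees C before staining; 100% = mean of all compound wells on the same plate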). As to conditions: S. cerevisiae aging, superoxide DHE fluorescence; at 10 µM; stronger effect = lower value.
In experiment [9] the target is Beta-adrenergic receptor kinase 1 (Homo sapiens) (UniProt P25098). Description: GRK2 binders displacing RNA aptamer, biochemical, validation, human GRK2, bead flow cytometry (AID 488806;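 active = aptamer binding inhibition above 30%, about 3 SD of noise from non-fluorescent compounds; inactive = inhibition at or below 30%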). Particulars: bead-bound GRK2, FAM-aptamer displacement, at 10 µM, stronger effect = higher value.
Experiment [10] concerns the target Beta-2 adrenergic receptor (Homo sapiens) (UniProt P07550). Description: agonist-induced loss of surface beta2AR – cell-based, FAP fluorogen, flow cytometry, validation set, pilot screen (AID 504459;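 active = percent response above 42, roughly 3 SD of non-fluorescent test compounds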;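 also: agonist-driven loss of surface beta2AR via internalization measured by FAP dye flow cytometry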). As to conditions: Am2.2-beta2AR cells, at 10 µM, stronger effect = higher value.
Experiment [11] has as its target AP-2 complex subunit beta (Homo sapiens) (UniProt P63010). Description: beta-arrestin/AP2 interaction blockers – biochemical, validation set, GST-AP2 beads, flow cytometry, pilot screen (AID 504541;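 active = inhibition above 54%, about 3 SD of non-fluorescent compounds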;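 also: AP2 carries R879A mutation and is captured from E. coli lysate; bead-bound FITC arrestin peptide fluorescence measuring arrestin peptide binding to AP2; 0% = DMSO wells and 100% = excess unlabeled arrestin peptide control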). As to conditions: FITC arrestin peptide, at 10 µM, stronger effect = higher value, AP2 beta2 appendage fragment, R879A mutant.
A short description of experiment [12]: cytosolic pH regulators acting via V-ATPase – S. cerevisiae, pHLuorin, HTS validation (AID 504600; in the data active = response above about 15%;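 also: plate controls were DMSO for no effect and reference compound for full effect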). Particulars: V-ATPase proton transport, at 10 µM, stronger effect = higher value.
Experiment [13] relates to anti-desmoglein-3 scFv antibody binding to human DSG3. Description: blockers of pathogenic pemphigus antibody–desmoglein-3 binding – biochemical, validation compound set, bead-based, flow cytometry, pilot screen (AID 588368;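 active = binding below the plate cutoff, the plate median minus 3 SD, with a reading above zero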;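 also: signal is the median channel fluorescence of bead-bound GFP antibody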). As to conditions: Protein G beads, DSG3-Fc, scFv-GFP binding, at 10 µM, stronger effect = lower value.
A short description of experiment [14]: Nile Red efflux blockade in pump-expressing yeast – validation compound set, multiplex, phenotypic, pilot screen (AID 588506;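 active = efflux inhibition above 0.42, the validation set average plus 4 SD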;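 also: Nile Red retained in cells so higher fluorescence means more efflux inhibition; 0 = negative control wells and 1 = enniatin B 25 µM full block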). Particulars: S. cerevisiae pump-expressing triplex, Nile Red efflux flow cytometry; at 10 µM; stronger effect = higher value; the pumps come from Candida albicans.
For experiment [15], the target named is ATP-binding cassette sub-family B member 6 (Homo sapiens) (UniProt Q9NP58). Description: blockers of ABCB6-driven porphyrin uptake – K562-ABCB6 cells, flow cytometry, validation set, pilot screen (AID 588550;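 active = inhibition above the screen-wide mean plus 3 SD, about 51%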;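 also: 0% = DMSO wells and 100% = benzethonium chloride 70 µM positive control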). Particulars: K562-ABCB6 porphyrin accumulation, 1 h, at 10 µM, stronger effect = higher value.
A short description of experiment [16]: AML differentiation inducers, ER-HoxA9 marrow cells – cell-based, GFP/MAC1 double positive, flow cytometry, validation set, primary screen (AID 588685).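 Also: compound exposure lasts four days before antibody staining and flow analysis; 0% = DMSO wells and 100% = 5 µM fulvestrant positive control.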 As to conditions: stronger effect = higher value, normalized: vehicle 0, fulvestrant 100.

Chain of AP-2 complex subunit beta (Homo sapiens) (P63010 whole entry, looked up, the tested form may be a part, one chain of several): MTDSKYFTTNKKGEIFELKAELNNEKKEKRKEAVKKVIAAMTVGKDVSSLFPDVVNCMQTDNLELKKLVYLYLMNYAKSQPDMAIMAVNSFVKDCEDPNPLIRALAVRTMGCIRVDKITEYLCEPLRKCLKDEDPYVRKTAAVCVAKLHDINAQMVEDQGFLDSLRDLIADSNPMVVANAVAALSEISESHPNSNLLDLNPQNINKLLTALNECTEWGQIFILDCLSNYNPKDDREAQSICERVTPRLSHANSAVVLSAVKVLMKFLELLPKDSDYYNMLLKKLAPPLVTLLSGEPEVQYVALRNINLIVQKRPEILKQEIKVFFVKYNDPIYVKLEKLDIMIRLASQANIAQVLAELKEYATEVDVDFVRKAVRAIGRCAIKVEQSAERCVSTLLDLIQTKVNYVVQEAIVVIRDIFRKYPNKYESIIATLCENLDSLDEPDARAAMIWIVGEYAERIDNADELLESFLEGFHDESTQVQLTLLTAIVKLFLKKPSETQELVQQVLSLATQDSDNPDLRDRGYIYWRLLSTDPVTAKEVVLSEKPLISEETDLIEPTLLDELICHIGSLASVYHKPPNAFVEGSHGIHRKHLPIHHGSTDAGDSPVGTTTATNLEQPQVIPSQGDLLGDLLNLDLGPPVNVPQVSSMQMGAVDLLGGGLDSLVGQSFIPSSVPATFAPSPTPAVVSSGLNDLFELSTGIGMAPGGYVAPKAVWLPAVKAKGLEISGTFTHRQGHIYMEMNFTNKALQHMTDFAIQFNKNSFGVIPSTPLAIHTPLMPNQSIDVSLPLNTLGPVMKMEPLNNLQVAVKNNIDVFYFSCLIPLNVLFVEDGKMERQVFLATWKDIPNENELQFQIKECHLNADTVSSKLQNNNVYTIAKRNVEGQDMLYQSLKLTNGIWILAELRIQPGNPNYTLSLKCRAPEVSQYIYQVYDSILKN
Chain of ATP-binding cassette sub-family B member 6 (Homo sapiens) (Q9NP58 whole entry, looked up): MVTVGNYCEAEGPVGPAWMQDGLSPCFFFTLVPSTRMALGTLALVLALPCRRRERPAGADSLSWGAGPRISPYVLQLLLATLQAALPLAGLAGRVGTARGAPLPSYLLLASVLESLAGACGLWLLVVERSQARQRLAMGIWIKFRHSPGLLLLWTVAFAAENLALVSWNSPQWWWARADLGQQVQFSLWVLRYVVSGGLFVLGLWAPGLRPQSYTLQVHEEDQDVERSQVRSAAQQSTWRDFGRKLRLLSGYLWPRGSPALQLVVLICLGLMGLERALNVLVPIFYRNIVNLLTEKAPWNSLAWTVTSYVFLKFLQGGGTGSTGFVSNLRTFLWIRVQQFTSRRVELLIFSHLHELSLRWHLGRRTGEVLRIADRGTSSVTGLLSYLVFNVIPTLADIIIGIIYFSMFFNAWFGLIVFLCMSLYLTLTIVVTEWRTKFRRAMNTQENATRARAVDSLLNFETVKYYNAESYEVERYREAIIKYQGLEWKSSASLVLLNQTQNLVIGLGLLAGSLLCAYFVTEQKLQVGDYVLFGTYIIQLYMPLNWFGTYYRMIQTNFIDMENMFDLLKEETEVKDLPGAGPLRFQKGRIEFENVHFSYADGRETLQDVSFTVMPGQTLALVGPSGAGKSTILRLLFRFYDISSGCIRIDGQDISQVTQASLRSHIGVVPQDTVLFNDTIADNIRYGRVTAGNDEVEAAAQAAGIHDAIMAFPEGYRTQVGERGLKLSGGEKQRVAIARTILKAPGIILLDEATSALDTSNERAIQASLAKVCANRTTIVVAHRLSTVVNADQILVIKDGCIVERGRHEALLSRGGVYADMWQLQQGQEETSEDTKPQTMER
Chain of Beta-2 adrenergic receptor (Homo sapiens) (P07550 whole entry, looked up): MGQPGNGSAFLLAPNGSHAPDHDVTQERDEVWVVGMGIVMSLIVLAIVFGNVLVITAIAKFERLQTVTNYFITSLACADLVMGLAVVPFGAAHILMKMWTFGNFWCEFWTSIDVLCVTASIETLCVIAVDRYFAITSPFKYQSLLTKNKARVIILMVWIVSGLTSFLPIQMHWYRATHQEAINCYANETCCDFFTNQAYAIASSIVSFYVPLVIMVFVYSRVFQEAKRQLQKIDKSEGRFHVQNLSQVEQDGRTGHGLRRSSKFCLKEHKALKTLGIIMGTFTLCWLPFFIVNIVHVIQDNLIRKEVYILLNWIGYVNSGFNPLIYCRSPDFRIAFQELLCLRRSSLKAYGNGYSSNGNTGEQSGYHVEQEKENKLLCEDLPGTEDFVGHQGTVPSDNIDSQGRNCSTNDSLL
Chain of Integrin beta-1 (Homo sapiens) + Integrin alpha-4 (Homo sapiens) (P05556 whole entry, looked up): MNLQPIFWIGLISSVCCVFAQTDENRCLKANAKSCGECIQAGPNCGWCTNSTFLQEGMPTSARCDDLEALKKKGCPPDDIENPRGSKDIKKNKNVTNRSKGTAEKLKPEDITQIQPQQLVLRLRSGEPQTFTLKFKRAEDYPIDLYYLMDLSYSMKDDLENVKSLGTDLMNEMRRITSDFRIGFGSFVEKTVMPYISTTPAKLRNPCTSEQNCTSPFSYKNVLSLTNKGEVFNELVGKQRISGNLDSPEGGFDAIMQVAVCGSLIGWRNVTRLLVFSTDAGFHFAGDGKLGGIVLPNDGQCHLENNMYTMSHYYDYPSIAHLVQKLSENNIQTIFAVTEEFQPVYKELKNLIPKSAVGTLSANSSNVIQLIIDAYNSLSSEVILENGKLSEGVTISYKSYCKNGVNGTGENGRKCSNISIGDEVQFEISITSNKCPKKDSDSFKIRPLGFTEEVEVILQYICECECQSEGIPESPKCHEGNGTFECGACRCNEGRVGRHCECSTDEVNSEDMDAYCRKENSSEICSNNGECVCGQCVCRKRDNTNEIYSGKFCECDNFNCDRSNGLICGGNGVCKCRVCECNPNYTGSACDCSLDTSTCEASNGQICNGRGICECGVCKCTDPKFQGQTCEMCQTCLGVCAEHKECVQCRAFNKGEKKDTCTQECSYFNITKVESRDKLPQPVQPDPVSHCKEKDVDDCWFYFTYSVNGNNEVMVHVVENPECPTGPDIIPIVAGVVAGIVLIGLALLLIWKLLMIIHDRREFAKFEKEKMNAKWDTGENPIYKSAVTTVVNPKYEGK
Chain of Integrin beta-1 (Homo sapiens) + Integrin alpha-4 (Homo sapiens) (P13612 whole entry, looked up): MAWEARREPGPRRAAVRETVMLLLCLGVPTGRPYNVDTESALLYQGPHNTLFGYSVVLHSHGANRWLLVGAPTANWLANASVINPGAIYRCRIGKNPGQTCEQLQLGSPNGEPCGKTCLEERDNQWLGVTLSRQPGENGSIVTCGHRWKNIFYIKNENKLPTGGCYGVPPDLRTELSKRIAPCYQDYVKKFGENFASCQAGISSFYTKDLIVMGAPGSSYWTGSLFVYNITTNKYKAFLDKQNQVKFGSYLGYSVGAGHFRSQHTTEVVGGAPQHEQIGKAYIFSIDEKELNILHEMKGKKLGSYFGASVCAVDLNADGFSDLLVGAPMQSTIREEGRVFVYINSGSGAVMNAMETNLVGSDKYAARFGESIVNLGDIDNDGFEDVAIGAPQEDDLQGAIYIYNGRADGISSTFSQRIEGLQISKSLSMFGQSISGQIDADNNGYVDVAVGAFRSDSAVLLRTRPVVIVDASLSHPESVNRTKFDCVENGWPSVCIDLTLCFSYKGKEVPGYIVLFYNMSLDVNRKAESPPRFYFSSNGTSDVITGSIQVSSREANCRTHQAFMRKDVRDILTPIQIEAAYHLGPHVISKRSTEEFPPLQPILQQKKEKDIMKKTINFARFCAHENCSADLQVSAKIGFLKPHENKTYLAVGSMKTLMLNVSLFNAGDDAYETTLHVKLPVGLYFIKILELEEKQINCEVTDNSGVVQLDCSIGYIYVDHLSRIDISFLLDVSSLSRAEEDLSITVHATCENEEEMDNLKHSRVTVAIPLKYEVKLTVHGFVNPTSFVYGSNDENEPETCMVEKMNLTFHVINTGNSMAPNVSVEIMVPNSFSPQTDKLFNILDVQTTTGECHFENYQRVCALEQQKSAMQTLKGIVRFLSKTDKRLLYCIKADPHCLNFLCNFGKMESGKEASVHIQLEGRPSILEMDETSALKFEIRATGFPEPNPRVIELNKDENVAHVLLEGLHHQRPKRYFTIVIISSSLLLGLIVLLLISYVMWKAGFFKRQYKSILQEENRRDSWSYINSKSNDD
Chain of Beta-adrenergic receptor kinase 1 (Homo sapiens) (P25098 whole entry, looked up): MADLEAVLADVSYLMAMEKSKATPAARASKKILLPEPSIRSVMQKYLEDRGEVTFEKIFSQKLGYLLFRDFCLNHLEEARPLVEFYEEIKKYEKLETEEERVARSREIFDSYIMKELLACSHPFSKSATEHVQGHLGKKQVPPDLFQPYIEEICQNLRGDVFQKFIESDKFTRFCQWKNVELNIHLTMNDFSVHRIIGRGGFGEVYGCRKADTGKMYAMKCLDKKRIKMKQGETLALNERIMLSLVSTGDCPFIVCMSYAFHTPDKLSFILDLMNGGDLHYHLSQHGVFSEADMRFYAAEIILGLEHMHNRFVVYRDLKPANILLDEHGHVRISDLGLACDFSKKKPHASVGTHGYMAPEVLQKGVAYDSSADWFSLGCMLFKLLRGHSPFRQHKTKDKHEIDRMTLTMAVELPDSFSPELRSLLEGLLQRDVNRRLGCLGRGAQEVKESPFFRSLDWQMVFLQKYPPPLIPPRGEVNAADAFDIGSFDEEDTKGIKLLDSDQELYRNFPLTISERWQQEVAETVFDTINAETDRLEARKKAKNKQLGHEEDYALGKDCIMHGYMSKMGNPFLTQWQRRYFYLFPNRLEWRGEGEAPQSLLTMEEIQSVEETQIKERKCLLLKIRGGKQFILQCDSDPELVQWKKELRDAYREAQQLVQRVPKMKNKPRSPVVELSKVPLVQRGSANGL

As for `C[C@@H]1C[C@H]2[C@@H]3C[C@H](F)C4=CC(=O)C=C[C@]4(C)[C@@]3(F)[C@@H](O)C[C@]2(C)[C@@]1(O)C(=O)COC(=O)C(C)(C)C`, in experiment [1], the percent of DMSO control GFP was 101% (inactive). Besides, the GFP response vs DMSO was 105% (inactive) in experiment [2] and 98.7% (inactive) in experiment [4]. Moreover, in experiment [3], the percent response of DMSO control was 99.3% (inactive). Also, the GFP response, % of DMSO in experiment [5] was 99.2% (inactive). This compound also returned a double positive events in experiment [6] of 58.5%. Further, the vesicle binding response in [6] was 142% (inactive). In addition, the inhibition is 6.85% (inactive) in experiment [7], 19.2% (inactive) in experiment [11] and 4% (inactive) in [15]. In [8], the superoxide response (% of plate) was 104% (inactive). Besides, in experiment [9], the aptamer binding inhibition was 3% (inactive). The response was -5.56% (inactive) in experiment [10] and 0.5% (inactive) in experiment [12]. In addition, the binding (% of control) in experiment [13] is 100% (inactive). Also, the efflux inhibition (fraction of control) in experiment [14] is 0.14 (inactive). Also, the differentiation response in experiment [16] was -4.16% (inactive).

Consider `C[N+](C)(C)CCCC(=O)c1ccc2c(c1)OCO2`, for which the percent of DMSO control GFP in experiment [1] is 94.4% (inactive). Moreover, the results for the GFP response vs DMSO in experiment [2] and in experiment [4] were 111% (inactive) and 107% (inactive), respectively. In addition, the percent response of DMSO control in [3] is 96.7% (inactive). Moreover, in [5], the GFP response, % of DMSO was 97.7% (inactive). The double positive events in [6] came out at 59.8%. Further, the vesicle binding response in experiment [6] is 135% (inactive). Also, the inhibition in experiment [7] is -22.3% (inactive); in experiment [11], -2.19% (inactive); in [15], 8% (inactive). In [8], the superoxide response (% of plate) was 104% (inactive). Besides, the aptamer binding inhibition in [9] is 0% (inactive). Besides, the response in experiment [10] was -0.41% (inactive); in [12], 0.48% (inactive). In experiment [13], the binding (% of control) was 101% (inactive). Besides, in experiment [14], the efflux inhibition (fraction of control) was -0.03 (inactive). For the same compound, in experiment [16], the differentiation response is -12% (inactive).

Turning to `COc1ccc(C2CC(c3c(O)cc(C)oc3=O)=NCCS2)c(OC)c1` (stereo not given), the percent of DMSO control GFP in experiment [1] was 102% (inactive). The GFP response vs DMSO in experiment [2] is 108% (inactive); in experiment [4], 86.8% (inactive). The percent response of DMSO control in experiment [3] is 111% (inactive). Also, the GFP response, % of DMSO in experiment [5] is 96.4% (inactive). This compound also gave a double positive events in experiment [6] of 64.5%. In experiment [6], the vesicle binding response is 818% (inactive). The values for the inhibition in experiment [7], in [11] and in experiment [15] were 36.9% (inactive), 1.7% (inactive) and -46% (inactive), respectively. Besides, the superoxide response (% of plate) in [8] is 92% (inactive). Further, the aptamer binding inhibition in experiment [9] was 1% (inactive). In addition, the response in [10] is 19.6% (inactive); in experiment [12] it was 0.66% (inactive). The binding (% of control) in [13] was 108% (inactive). The efflux inhibition (fraction of control) in experiment [14] is 0.14 (inactive). For the same compound, the differentiation response in experiment [16] was -4.64% (inactive).

Turning to `CCCN(CCC)C(=O)C(CCC(=O)O)NC(=O)c1ccccc1` (stereo not given), in experiment [1], the percent of DMSO control GFP was 98.8% (inactive). Moreover, the GFP response vs DMSO in [2] was 109% (inactive); in experiment [4], 92% (inactive). In addition, in experiment [3], the percent response of DMSO control is 95.4% (inactive). The GFP response, % of DMSO in experiment [5] is 94.5% (inactive). In addition, the double positive events in experiment [6] was 59.4%. Besides, the vesicle binding response in [6] was 977% (inactive). Besides, the inhibition in experiment [7] was 7.85% (inactive); in [11] it was -5.39% (inactive); in experiment [15], -8% (inactive). For the same compound, in [8], the superoxide response (% of plate) is 94.3% (inactive). Moreover, the aptamer binding inhibition in [9] is 7% (inactive). Besides, the response in experiment [10] was -4.18% (inactive); in experiment [12], -4.29% (inactive). Besides, in experiment [13], the binding (% of control) was 99.8% (inactive). Besides, the efflux inhibition (fraction of control) in [14] is -0.2 (inactive). The differentiation response in [16] is 6.11% (inactive).

For `O=C(O)CCCCCCNC(=O)c1cncc(O)c1`, the percent of DMSO control GFP in [1] was 104% (inactive). Further, the GFP response vs DMSO in experiment [2] was 107% (inactive); in experiment [4], 113% (inactive). The percent response of DMSO control in experiment [3] is 105% (inactive). Besides, in [5], the GFP response, % of DMSO was 115% (inactive). In [6], this compound yielded a double positive events of 63.9%. Besides, the vesicle binding response in [6] was 153% (inactive). The inhibition in experiment [7] is 13.4% (inactive); in experiment [11], 12.7% (inactive); in experiment [15], -5% (inactive). Also, the superoxide response (% of plate) in [8] is 112% (inactive). For the same compound, the aptamer binding inhibition in experiment [9] was 7% (inactive). Besides, the response was -25.8% (inactive) in [10] and -3.09% (inactive) in experiment [12]. In experiment [13], the binding (% of control) was 97.3% (inactive). In addition, the efflux inhibition (fraction of control) in experiment [14] is 0 (inactive). In addition, the differentiation response in experiment [16] was -4% (inactive).

The term inhibition denotes the change of the read-out against control, counted positive when it falls.

The values are drawn from PubChem BioAssay.
